Assay results published in paper PMC5540273 (PLoS ONE, 2017).

The compounds below were run on TIE1. Conditions: concentration: 1 μM, replicates: in singlicate; n = 1.
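Also: KINOMEscan kinase panel screen.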

In order of falling “%Inh” value:
1. Nc1ncnc2scc(-c3ccc(NC(=O)Cc4cc(F)ccc4F)cc3)c12.O=C(O)C(F)(F)F [SB-731254-M]  98.7%
2. CC(C)c1nc(-c2ccc(F)c(NS(=O)(=O)c3c(F)cccc3F)c2)c(-c2ccnc(Nc3ccc(N4CCOCC4)nc3)n2)s1 [GSK1804250]  87%
3. NCCC(NC(=O)c1cc(Br)c(-c2ccnc3[nH]ccc23)s1)c1ccccc1.O=C(O)C(F)(F)F.O=C(O)C(F)(F)F (centres unmarked) [GSK1307810]  73%
4. COc1ccc(NC(=O)c2ccoc2)cc1-c1ccc(C(=O)NCC2CC2)cc1 [GW810437]  0%

The compounds below were run on T1, TIE2. Conditions: concentration: 1 μM, replicates: in singlicate; n = 1.
T1 construct: gene TEK

In order of rising “%Inh” value:
1. c1ccc(Oc2ccc(Nc3ccnc4cc(-c5ccc(CN6CCCCC6)o5)ccc34)cc2)nc1 [GW567143]  0%
2. CN(c1ccc(F)c(NC(=O)c2cccc(OC(C)(C)C#N)c2Cl)c1)c1ccc2nc(NC(=O)C3CC3)sc2n1  0%
3. Cc1ccc(-c2ccc3occ(-c4ccc(S(C)=O)cc4)c3c2)nn1 (centres unmarked)  15%
4. COc1ccc(C)c(Nc2ccnc(Nc3ccc(-c4cnc[nH]4)cc3)n2)c1.Cl [GW784041]  36%
5. CCn1c(-c2nonc2N)nc2c(-c3ccccc3)ncc(OCCCN)c21.O=C(O)C(F)(F)F.O=C(O)C(F)(F)F [GSK260205]  41%
6. Cn1cc(-c2ccc3c(c2)CCN3C(=O)Cc2cc(F)cc(F)c2F)c2c(N)ncnc21 [GSK2634140]  52%
7. COc1cc(Nc2nccc(N3CCC(NS(=O)(=O)c4ccc(NC(C)=O)cc4)CC3)n2)cc(OC)c1OC [GSK1379825]  63%
